# Assay results: PubChem BioAssay AID1508600 (Functional Genomics Laboratory (NCATS/FGL), 2020)
# About 3,700 (7%) of roughly 53,000 sequences were called active. This excerpt belongs to a sample that is enriched for actives. A number with no mark means an inactive call.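 Rule for the calls: active = gene knockdowns whose robust z-score for IL-1 alpha signal is at least 2 or at most -2, so actives lie on both sides; inactive = the rest.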
# Experiment: Components of the Cytosolic LPS Sensing Pathway: Gene Identification via Genome-wide siRNA Screen;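 note: robust z of the log signal after scaling to non-targeting control siRNA wells of the plate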
# Conditions: RAW264.7 macrophages, IL-1a HTRF, actives lie on both sides, screened at 100 nM (by protocol), cells primed 5 h with Pam3CSK4 first
# Summary of the method: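 Knockdown: 100 nM siRNA, 48h, RAW264.7. Stimulation: Pam3CSK4 5 h, then LipidA via TransIT-TKO 24 h. Output: supernatant IL-1a HTRF, negative-control-normalized, log robust z-score; viability by CellTiter-Glo.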
row,Sequence,z-score
1,GAAGCAGAACUUGAGCAAGTT against Phgdh,2.07 (active)
2,GUUUCUGGAGACGGUGGAGTT against Rpl10a,1.74
3,CGUUUUUAUGAGGAGGCCUTT against N4bp3,-0.897
4,GGAAUUUUUAGGAAUGGUGTT against Slc35f2,-1.38
5,GGAAUUGAAACCUGAUGUUTT against Srfbp1,0.239
6,GGCGUGAAGAAGUUUGAUGTT against Pklr,-0.431
7,GAACUUUUUUUCUGUGAACTT against Olfr175,-1.58
8,CGAGCUGUUAGAAUUCAGATT against Jakmip1,-0.818
9,GGCUGUAGUUGGCUAACACTT against Slc25a28,-0.103
10,CCUCUGAGUGGAACACCUATT against Sfr1,-3.54 (active)
11,GGAAAAUAAGCUAAGGAAGTT against Peg12,-0.018
12,GGAGCUGUGCAAGAGGAAATT against Wnt16,1.01
13,GGUUGUGAGCUAACAAUGGTT against B430209F14Rik,1.25
14,GGCUAAGAAACUGAAGAGATT against Ccm2l,-1.59
15,CCUCUACUCAAGUUUACUUTT against Casq2,0.417
16,GGACUACAUGGAUGCCAUGTT against Prkrip1,0.482
17,GCGCACAAAAAACAUGAUATT against Plaat5,0.211
18,GGAGGGCAGAUCUACGAUGTT against Aars,0.182
19,GGCAUUUACCAAGUUCCUGTT against Olfr522,-1.26
20,GGAAUAUUCAGAAUCCCUCTT against Tnfaip8l3,-0.762
21,CCGAUGACAAUCGGCCCUUTT against Gja8,0.74
22,CCACUGUUACCAUUAUAAUTT against Pramel4,-0.594
23,GGCUGAGGAGAUAACCAUATT against Nemp2,-0.701
24,GCAAUAGAAAAGUCCGUGGTT against Rbsn,-1.12
25,GGGCUGACUUCCUAUGACCTT against Adra2c,2.14 (active)
26,CGGAGUAGCGAUUAUGGUGTT against Art5,-0.535
27,CCCUUUACAUUACUCUAGCTT against Olfr715,0.141
28,GGAUGAGGUGAACUGAGGGTT against Tmem150b,0.777
29,GGCUUUAAGAAUGUAUCGCTT against Dpp3,-0.751
